Data reported in PubChem BioAssay.
Activity calls are given as the source filed them. How the calls were made is not given here.

Target: Pantothenate synthetase (Mycobacterium tuberculosis (strain ATCC 25618 / H37Rv)) (UniProt P9WIL5)
Experiment: Coupled enzyme confirmation of inhibitors against recombinant Mtb PanC (AID 375);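 further: 0% = full reaction with vehicle and 100% = no enzyme background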
Conditions: coupled enzyme assay; at 10 µM, stronger effect = higher value

Pantothenate synthetase (Mycobacterium tuberculosis (strain ATCC 25618 / H37Rv)), sequence (P9WIL5 whole entry, looked up): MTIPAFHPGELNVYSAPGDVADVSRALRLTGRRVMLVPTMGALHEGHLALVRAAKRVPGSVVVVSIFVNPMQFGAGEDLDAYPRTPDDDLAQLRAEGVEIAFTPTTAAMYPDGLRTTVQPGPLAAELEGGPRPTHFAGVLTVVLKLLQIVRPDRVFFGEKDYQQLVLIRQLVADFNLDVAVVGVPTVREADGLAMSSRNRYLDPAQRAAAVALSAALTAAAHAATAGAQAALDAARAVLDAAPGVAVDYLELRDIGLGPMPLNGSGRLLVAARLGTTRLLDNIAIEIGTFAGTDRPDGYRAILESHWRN

SMILES | inhibition
COC(=O)Nc1ccc(NC(C)=O)cc1 | 0% (inactive)
Cc1ccc(S(=O)(=O)NCCC(=O)OCn2nnc3ccccc3c2=O)cc1 | 1% (inactive)
CC(=O)C1=C(O)C(=O)N(C2CCCCC2)C1c1ccccc1 (stereo not given) | 0% (inactive)
CC(C)(C)SCCNC(=O)CSc1ccccc1 | 7% (inactive)
Cc1cc(C(=O)NCc2cccnc2)n(-c2ccccc2)n1 | 0% (inactive)
O=C(NCC(c1cccnc1)N1CCOCC1)c1cccs1 (stereo not given) | 0% (inactive)
CCOc1cc(S(=O)(=O)Nc2ccccn2)ccc1F | 0% (inactive)
COc1ccc(CCNC(=O)c2cc(-c3cc(C)c(C)cc3O)n[nH]2)cc1OC | 0% (inactive)
CCOC(=O)N1CCN(CC(=O)Nc2cc(C)nn2-c2nc3ccccc3s2)CC1 | 0% (inactive)
COc1cc(NS(=O)(=O)c2ccc(N)cc2)nc(OC)n1 | 0% (inactive)
CCn1c(CCNC(=O)c2ccc(OC)c(OC)c2)nc2ccccc21 | 3% (inactive)
COc1ccc(CN(C(=O)c2cccs2)c2nccs2)cc1OC | 3% (inactive)
OC1(c2cccc(C(F)(F)F)c2)CCNCC1 | 4% (inactive)
O=S(=O)(c1ccc2nc(Cc3cccc(C(F)(F)F)c3)[nH]c2c1)N1CCOCC1 | 0% (inactive)
COc1ccc(CC(=O)OCC(=O)NC(=O)NC2CCCCC2)cc1 | 7% (inactive)
Cc1ccc(NC(=O)CSc2nnc(CNC(=O)c3c(F)cccc3Cl)o2)cc1 | 3% (inactive)
CC(C)NC(=O)Nc1cccs1 | 9% (inactive)
COc1ccccc1N1C(=O)CCC1(C#N)c1ccccc1 (stereo not given) | 0% (inactive)
CCOC(=O)Cc1nnc2c(Nc3ccc(C)cc3)nc3nonc3n12 | 1% (inactive)
COc1ccc(N2CCN(C(=O)CSc3nnc(Cn4nnc5ccccc54)n3C)CC2)cc1 | 0% (inactive)

SMILES | inhibition
Cc1ccc(CNC(=O)CCCn2c(=O)c3ccccc3n(CC(=O)NCc3ccco3)c2=O)cc1 | 0% (inactive)
COc1ccc(Br)cc1C(=O)Nc1nnn(C)n1 | 0% (inactive)
O=c1ccn(Cc2ccccc2Cl)cc1 | 0% (inactive)
COCCNC(=S)c1ccc(OC)cc1 | 5% (inactive)
COc1ccccc1-c1nc(C(F)(F)F)c(OC)o1 | 0% (inactive)
Cc1ccc(NC(=O)CSC2=C(C#N)C(c3ccc4c(c3)OCO4)CC(=O)N2)cc1C (stereo not given) | 0% (inactive)
Cc1cccc2c1N(CC(=O)OC(C)C)C(=O)C2=O | 0% (inactive)
COCCNC(=O)C(c1ccc(C)o1)N(Cc1ccc(OC)cc1)C(=O)Cn1nnc2ccccc21 (stereo not given) | 1% (inactive)
O=C(NC1=NCCS1)NC12CC3CC(CC(C3)C1)C2 | 2% (inactive)
CCn1c(C(=O)N2CCC(C(=O)N3CCN(c4ccccn4)CC3)CC2)cc2sccc21 | 7% (inactive)
CCCn1c(O)c(CN2CCCC(C)C2)c(C)c(C#N)c1=O (stereo not given) | 10% (inactive)
COc1cccc(NC(=O)NC2(C(F)(F)F)Oc3ccccc3O2)c1 | 0% (inactive)
CCCCCc1c(C)nc(N2CCc3ccccc32)[nH]c1=O | 0% (inactive)
CN(C)C=Nc1nonc1N | 10% (inactive)
Cc1ccc(CCNC(=O)C2CCN(S(=O)(=O)c3cccc4nsnc34)CC2)cc1 | 6% (inactive)
CC1(C)OC(=O)C(=CNC(CCC(N)=O)C(=O)O)C(=O)O1 (stereo not given) | 3% (inactive)
CC(C)=CCC(C)(C)C1OCCN1C(=O)c1ccccc1 (stereo not given) | 2% (inactive)
CC1CCCN(C(=O)c2cc3c(-c4ccc(Cl)cc4)nn(C)c3s2)C1 (stereo not given) | 4% (inactive)
C=Cn1nc(C)c2ccccc2c1=O | 0% (inactive)
COc1ccccc1-c1nnc(SCC(=O)NC2CCCCC2)o1 | 0% (inactive)
